Where “and” joins values, the source holds several entries; their conditions need not be identical. Identical values can stand only once. Results filed as inconclusive are left out. Some compounds were tested as several samples or in several runs, with calls that do not always agree. Calls of active or inactive are those of the source. Rule for the calls, unless noted: active = hit-call score of the fitted dose curve at least 0.9, where 1 is the maximum; inactive = score below 0.9.
Assays:
[1] = read-out: Monocyte Chemoattractant Protein-1 (MCP1), CCL2 (gene 6347); test: BSK_SAg_MCP1: BioMAP Diversity Plus: SAg Assay for Monocyte Chemoattractant Protein-1 (MCP1) Biomarker Activity (AID 2283090); details: primary human HUVEC with PBMC; actives raise or lower the signal
In short: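 Values derive from bidirectional fitting of ELISA-measured MCP1 against DMSO controls. Readings were taken 24 h after dosing human vascular endothelial cells co-cultured with peripheral blood mononuclear cells under superantigen stimulation.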

[2] = read-out: E-selectin (Homo sapiens) (UniProt P16581); test: BSK_SAg_Eselectin: BioMAP Diversity Plus: SAg Assay for Eselectin Biomarker Activity (AID 2283091); details: primary human HUVEC with PBMC; actives raise or lower the signal
In short: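 Endpoint values derive from bidirectional fitting relative to DMSO, using ELISA-measured E-selectin in a human vascular co-culture (umbilical vein endothelium plus PBMC) sampled 24 h after dosing.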

[3] = read-out: Monokine induced gamma interferon (MIG), CXCL9 (gene 4283); test: BSK_SAg_MIG: BioMAP Diversity Plus: SAg Assay for Monokine induced gamma interferon (MIG) Biomarker Activity (AID 2283092); details: primary human HUVEC with PBMC; actives raise or lower the signal
In short: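 Values reflect bidirectional fitting of ELISA-measured MIG against DMSO vehicle, taken 24 h after dosing of a co-culture of human umbilical vein endothelial cells and peripheral blood mononuclear cells.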

[4] = BSK_SAg_PBMCCytotoxicity: PBMC Cytotoxicity Assessment in the BioMAP Diversity Plus: SAg Assay (AID 2283093); details: primary human HUVEC with PBMC;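 note: PBMC viability measured as Alamar Blue reduction fluorescence at 546/580 nm; fitted both ways against DMSO so a hit may be loss or gain of signal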;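 for AC50: PBMC superantigen activated with SEB plus TSST-1 one hour after compound addition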
In short: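 Alamar Blue reduction (6 h, 546/580 nm) reports PBMC cytotoxicity after 90 h superantigen activation (SEB, TSST-1; 20 ng/mL final each) with 1 h compound pre-treatment. Gain or loss of signal fitted versus DMSO.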

[5] = read-out: Interleukin-8 (IL8), CXCL8 (gene 3576); test: BSK_SAg_IL8: BioMAP Diversity Plus: SAg Assay for Interleukin-8 (IL8) Biomarker Activity (AID 2283094); details: primary human HUVEC with PBMC; actives raise or lower the signal
In short: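 HUVEC/PBMC co-culture, 24 h post-dose; IL-8 by ELISA. Gain or loss of signal fitted bidirectionally vs DMSO baseline.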

[6] = BSK_SAg_Proliferation: Cell Proliferation Assessment in the BioMAP Diversity Plus: SAg Assay (AID 2283095); details: primary human HUVEC with PBMC;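 note: relative cell number as total protein by SRB absorbance in sub-confluent culture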
In short: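 HUVEC/PBMC co-culture, 96-well. TCA-fixed (10%), 0.1% SRB stain, A560 at 96 h. Protein content used as viability readout; bidirectional fitting vs DMSO control.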

[7] = BSK_SAg_SRB: Viability Assessment in the BioMAP Diversity Plus: SAg Assay (AID 2283096); details: primary human HUVEC with PBMC;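 note: cells read one day after compound addition; hits may be either gain or loss of signal compared with DMSO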
In short: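 This overt-cytotoxicity endpoint quantifies protein in human endothelial/PBMC co-cultures at 24 h using SRB absorbance (560 nm) after trichloroacetic acid fixation. Values reflect signal change from the DMSO negative control, fitted bidirectionally.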

[8] = target: human CYP19A1, CYP19A1 (gene 1588) (UniProt P11511); test: NVS_ADME_hCYP19A1: NovaScreen (NVS) CYP450-related Enzyme Activity (ADME) Assay for human CYP19A1 (AID 2283098; active = hit-call score of the fitted dose curve at least 0.9, where 1 is the maximum;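 for AC50: potency for inhibitors seen as loss of fluorescent enzyme signal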)
In short: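 Compounds were first screened at 10 uM in duplicate against purified enzyme, with a fluorogenic substrate and fluorescence intensity detection after 0.5 h. Inhibition appears as reduced signal against acetonitrile control.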

[9] = target: human CYP1A1, CYP1A1 (gene 1543) (UniProt P04798); test: NVS_ADME_hCYP1A1: NovaScreen (NVS) CYP450-related Enzyme Activity (ADME) Assay for human CYP1A1 (AID 2283100; active = hit-call score of the fitted dose curve at least 0.9, where 1 is the maximum)
In short: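 Inhibition of recombinant CYP1A1 turnover was assessed fluorometrically in a biochemical format 1 h after compound exposure. Testing began at 10 uM in duplicate and progressed to concentration series reaching 20 uM, with on-plate positive and negative controls.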

[10] = target: human CYP2B6, CYP2B6 (gene 1555) (UniProt P20813); test: NVS_ADME_hCYP2B6: NovaScreen (NVS) CYP450-related Enzyme Activity (ADME) Assay for human CYP2B6 (AID 2283101; active = hit-call score of the fitted dose curve at least 0.9, where 1 is the maximum)
In short: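 Compounds were first screened in duplicate at 10 uM against recombinant enzyme, with the fluorescent product measured after 1 hour. Active compounds were retested over a concentration series. Loss of fluorescence versus acetonitrile control was scored as reduced enzyme activity.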

Measured: AC50

human CYP19A1, CYP19A1 (gene 1588), sequence (P11511 whole entry, looked up): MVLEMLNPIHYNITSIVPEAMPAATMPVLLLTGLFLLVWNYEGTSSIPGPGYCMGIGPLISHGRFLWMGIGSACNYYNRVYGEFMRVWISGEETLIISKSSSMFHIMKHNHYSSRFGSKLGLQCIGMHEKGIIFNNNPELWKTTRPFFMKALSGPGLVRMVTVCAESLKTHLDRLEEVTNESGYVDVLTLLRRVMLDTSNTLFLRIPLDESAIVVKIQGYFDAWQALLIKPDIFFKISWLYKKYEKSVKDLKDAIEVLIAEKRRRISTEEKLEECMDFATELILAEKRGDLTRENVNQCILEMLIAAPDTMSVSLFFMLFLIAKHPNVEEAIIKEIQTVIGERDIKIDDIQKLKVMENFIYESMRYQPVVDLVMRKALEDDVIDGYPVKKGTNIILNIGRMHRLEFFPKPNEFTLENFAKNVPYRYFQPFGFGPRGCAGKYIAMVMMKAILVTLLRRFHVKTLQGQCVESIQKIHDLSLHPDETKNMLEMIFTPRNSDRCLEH
human CYP1A1, CYP1A1 (gene 1543), sequence (P04798 whole entry, looked up): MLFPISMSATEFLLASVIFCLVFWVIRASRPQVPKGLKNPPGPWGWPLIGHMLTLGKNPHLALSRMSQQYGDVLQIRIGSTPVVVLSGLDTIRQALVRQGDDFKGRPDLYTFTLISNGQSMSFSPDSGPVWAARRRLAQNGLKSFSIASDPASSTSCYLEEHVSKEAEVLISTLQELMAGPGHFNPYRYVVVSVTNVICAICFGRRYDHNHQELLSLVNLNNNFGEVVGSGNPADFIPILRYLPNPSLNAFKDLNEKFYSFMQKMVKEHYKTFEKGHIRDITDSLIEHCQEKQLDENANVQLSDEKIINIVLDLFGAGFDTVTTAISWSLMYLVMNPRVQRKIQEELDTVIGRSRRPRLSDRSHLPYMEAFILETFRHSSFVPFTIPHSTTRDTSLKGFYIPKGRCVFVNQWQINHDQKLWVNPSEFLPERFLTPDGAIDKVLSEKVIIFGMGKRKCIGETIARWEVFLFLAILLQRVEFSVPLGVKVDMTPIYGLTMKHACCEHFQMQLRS
E-selectin (Homo sapiens), sequence (P16581 whole entry, looked up): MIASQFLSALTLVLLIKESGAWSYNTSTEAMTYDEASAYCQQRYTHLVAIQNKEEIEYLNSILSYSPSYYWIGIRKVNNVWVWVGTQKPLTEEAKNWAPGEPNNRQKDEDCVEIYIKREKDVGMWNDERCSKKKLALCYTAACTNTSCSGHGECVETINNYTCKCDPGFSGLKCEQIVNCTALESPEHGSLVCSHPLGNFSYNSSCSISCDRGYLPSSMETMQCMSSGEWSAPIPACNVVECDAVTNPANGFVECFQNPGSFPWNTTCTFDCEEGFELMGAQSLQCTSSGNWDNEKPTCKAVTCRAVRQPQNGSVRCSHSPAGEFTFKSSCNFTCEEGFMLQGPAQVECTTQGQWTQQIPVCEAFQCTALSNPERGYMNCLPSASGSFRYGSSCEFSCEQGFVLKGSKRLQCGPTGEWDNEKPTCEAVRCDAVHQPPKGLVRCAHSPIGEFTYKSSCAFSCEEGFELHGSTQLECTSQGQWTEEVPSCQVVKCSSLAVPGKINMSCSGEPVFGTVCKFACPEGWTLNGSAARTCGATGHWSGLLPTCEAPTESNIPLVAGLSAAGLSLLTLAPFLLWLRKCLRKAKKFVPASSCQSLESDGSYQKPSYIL
human CYP2B6, CYP2B6 (gene 1555), sequence (P20813 whole entry, looked up): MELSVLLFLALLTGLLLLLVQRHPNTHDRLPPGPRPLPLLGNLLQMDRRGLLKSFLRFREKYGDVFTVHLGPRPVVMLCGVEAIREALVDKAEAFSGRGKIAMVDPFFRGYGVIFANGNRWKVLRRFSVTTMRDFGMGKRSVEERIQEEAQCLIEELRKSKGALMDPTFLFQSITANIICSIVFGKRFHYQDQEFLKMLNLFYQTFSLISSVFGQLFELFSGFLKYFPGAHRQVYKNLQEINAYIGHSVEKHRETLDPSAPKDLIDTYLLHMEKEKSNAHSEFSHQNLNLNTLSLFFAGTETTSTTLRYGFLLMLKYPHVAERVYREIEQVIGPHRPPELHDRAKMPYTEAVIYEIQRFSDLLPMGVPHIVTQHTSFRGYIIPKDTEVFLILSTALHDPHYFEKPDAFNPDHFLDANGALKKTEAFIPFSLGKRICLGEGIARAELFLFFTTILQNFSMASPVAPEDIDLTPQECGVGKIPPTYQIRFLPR

CCn1cc(C(=O)O)c(=O)c2ccc(C)nc21
not listed: [8] | [9] | [10]
inactive: all other assays above

CC(C)(C)c1cccc(O)c1
inactive: [2] | [3] | [4] | [5] | [6] | [7]

OCCN1CCOCC1
inactive: [2] | [3] | [4] | [5] | [6] | [7]

c1ccc(OCCOc2ccccc2)cc1
inactive: [2] | [3] | [4] | [5] | [6] | [7]

CC=CC(=O)C1=C(C)C=CCC1(C)C
active: [5] 16 nM
inactive: [2] | [3] | [4] | [6] | [7]

C=C1CC/C=C(\C)CC[C@@H]2[C@@H]1CC2(C)C
inactive: [3]
active: [2] 20 µM | [4] 20 µM | [5] 32300 nM | [6] 22.8 µM | [7] 33.1 µM

NC(=O)c1c(Cl)cccc1Cl
inactive: [2] | [3] | [4] | [5] | [6] | [7]

CC1=CC(C)C(C=O)C(C)C1 (stereo not drawn) (tested in a mixture with another compound)
not listed: [8] | [9] | [10]
inactive: all other assays above

C=C(F)C(=O)OC(C(F)(F)F)C(F)(F)F
inactive: [2] | [3] | [4] | [5] | [6] | [7]

CCCCCCCCCCCCS
inactive: [2] | [3] | [4] | [5]
active: [6] 20 µM | [7] 36.1 µM

O=C(O)C(F)(F)C(F)(F)C(F)(F)C(F)(F)C(F)(F)C(F)(F)C(F)(F)C(F)F
inactive: [2] | [3] | [4] | [5] | [6] | [7]

CCCCCCCC1CCCC1=O (stereo not drawn)
inactive: [2] | [3] | [4] | [5] | [6] | [7]

O=C(c1ccc(OCCN2CCCCC2)cc1)c1c(-c2ccc(O)cc2)sc2cc(O)ccc12
active: [1] 30.7 µM | [2] 37.4 µM | [3] 34.7 µM | [4] 26.2 µM | [5] 28900 nM | [6] 14.6 µM | [7] 24.1 µM | [8] 4.25 µM [middle of 4 runs] | [9] 6.33 µM

CC(=O)OC(C)(C)C1CC=C(C)CC1 (stereo not drawn)
inactive: [2] | [3] | [4] | [5] | [6] | [7]

CC(=O)c1ccc(C)cc1
inactive: [2] | [3] | [4] | [5] | [6] | [7]

O=S(=O)(O)C(F)(F)C(F)(F)OC(F)(F)C(F)(F)F
inactive: [2] | [3] | [4] | [5] | [6] | [7]

c1ccc2c(c1)-c1ccc3ccc4cccc5cc-2c1c3c45
inactive: [2] | [3] | [4] | [5] | [6] | [7]

CCCCCCCCCC(=O)OCC
inactive: [3] | [5] | [7]
active: [2] 20 µM | [4] 34.1 µM | [6] 33.5 µM

CCOC(=O)C=Cc1ccccc1
inactive: [2] | [3] | [4] | [5] | [6] | [7]

C=C(C)C(N)=O
inactive: [2] | [3] | [4] | [5] | [6] | [7]

CC(C)CCCC(C)(C)O
inactive: [2] | [3] | [4] | [5] | [6] | [7]

CC(C)Cc1ccc(C(C)C(=O)O)cc1 (stereo not drawn)
inactive: [2] | [3] | [4] | [5] | [6] | [7]

CCOC(=O)CCCCCCCCC(=O)OCC
inactive: [2] | [3] | [4] | [5] | [6] | [7]

CCCCOCCOCCO
inactive: [2] | [3] | [4] | [5] | [6] | [7]

O=C(O)C(F)(F)OC(F)(F)C(F)(F)OC(F)(F)C(F)(F)C(F)(F)C(F)(F)F
inactive: [2] | [3] | [4] | [5] | [6] | [7]
active: [7] 30 µM

CC/C(=C(\c1ccccc1)c1ccc(OCCN(C)C)cc1)c1ccccc1
active: [2] 11.6 µM and 12.5 µM | [3] 14.1 µM and 11.3 µM | [4] 6.22 µM and 6.86 µM | [5] 18.3 µM and 7.16 µM | [6] 4.55 µM and 5.13 µM | [7] 10.3 µM and 9.96 µM
inactive: [8] | [10]

CC(=O)CCC=C(C)CCC=C(C)C
active: [6] 20 µM
inactive: [2] | [3] | [4] | [5] | [7]

CC(=O)OCC=C(C)CCC=C(C)CCC=C(C)C
inactive: [2] | [3] | [4] | [5] | [6] | [7]

CCCO[Si](OCCC)(OCCC)OCCC
inactive: [2] | [3] | [4] | [5] | [6] | [7]

C=C(C)C(=O)OCCC(F)(F)C(F)(F)C(F)(F)C(F)(F)C(F)(F)C(F)(F)C(F)(F)C(F)(F)F
inactive: [2] | [3] | [4] | [5] | [6] | [7]

C=CC(=O)OCC(CO)(COC(=O)C=C)COC(=O)C=C
active: [2] 0.333 µM | [3] 0.601 µM | [4] 0.0476 µM | [5] 219 nM | [6] 0.0305 µM | [7] 2.13 µM

CC(C)(CO)CO
inactive: [2] | [3] | [4] | [5] | [6] | [7]

O=S1(=O)CC(Cl)(Cl)C(Cl)(Cl)C1
active: [2] 0.224 µM | [3] 2.75 µM | [4] 0.515 µM | [5] 337 nM | [6] 0.0797 µM | [7] 0.655 µM

CCC(=O)OCC=Cc1ccccc1
inactive: [2] | [3] | [4] | [5] | [6] | [7]

CCCCC/C=C\C=C\C(=O)OCC
active: [8] 15.6 µM

COc1ccccc1NC(=O)CC(C)=O
inactive: [2] | [3] | [4] | [5] | [6] | [7]

OCC(F)(OC(F)(F)C(F)(OC(F)(F)C(F)(F)C(F)(F)F)C(F)(F)F)C(F)(F)F (stereo not drawn)
inactive: [3]
active: [2] 2.96 µM and 3.23 µM | [4] 2.03 µM and 1.97 µM | [5] 2.22 µM and 2.66 µM | [6] 2.09 µM and 2.02 µM | [7] 5.05 µM and 3.37 µM

c1ccc(Sc2ccccc2)cc1
active: [2] 30.2 µM | [3] 34.5 µM | [4] 33.9 µM | [5] 20000 nM | [6] 34 µM | [7] 31.7 µM

COC(=O)c1ccc(C(=O)OC)cc1
inactive: [2] | [3] | [4] | [5] | [6] | [7]

O=C1OC2(c3ccc(O)cc3Oc3cc(O)ccc32)c2ccccc21
inactive: [2] | [3] | [4] | [5] | [7]
active: [6] 1.02 µM

Nc1ccc(N)c([N+](=O)[O-])c1
inactive: [2] | [3] | [5] | [6] | [7]

CC(=O)OC(C)(C)C
inactive: [8]

CC1(C)[C@H](C=C(Cl)Cl)[C@H]1C(=O)OCc1cccc(Oc2ccccc2)c1
inactive: [2] | [3] | [4] | [5] | [6] | [7]

CC(=O)C1=C(C)[C@@H]2C[C@@]3(C1)[C@H](C)CC[C@H]3C2(C)C
inactive: [8]

CCCCN(CCO)CCO
inactive: [2] | [3] | [4] | [5] | [6] | [7]

C[C@]12CC[C@@H]3c4ccc(O)cc4CC[C@H]3[C@@H]1CC[C@@H]2O
inactive: [2] | [4] | [5] | [8]
active: [3] 20 µM | [6] 13.5 µM | [7] 10.3 µM

C#C[C@]1(O)CC[C@H]2[C@@H]3CCc4cc(O)ccc4[C@H]3CC[C@@]21C
active: [6] 5.51 µM | [7] 5.5 µM
not listed: [1] | [8]
inactive: all other assays above

CCCCCCCCOC(=O)c1ccc(O)cc1
active: [8] 7.86 µM
